# In the library only some 5.4% were active in any assay of this set; here they are far more common.
# 12-hLO inh = inhibitors of human 12-lipoxygenase (ALOX12). P18054. 150,000 compounds, 0.12% hits. purified 12-hLO, xylenol orange hydroperoxide absorbance. Potency, µM (titrated, usually from 57.1 µM), without a hit: at the top dose activity change, negative = inhibition, most hits filed as inhibitors; further: potency means the concentration at half of the fitted maximal effect; nearly all actives have a fitted effect of over 55% in size
# Target sequence (P18054 whole entry, looked up): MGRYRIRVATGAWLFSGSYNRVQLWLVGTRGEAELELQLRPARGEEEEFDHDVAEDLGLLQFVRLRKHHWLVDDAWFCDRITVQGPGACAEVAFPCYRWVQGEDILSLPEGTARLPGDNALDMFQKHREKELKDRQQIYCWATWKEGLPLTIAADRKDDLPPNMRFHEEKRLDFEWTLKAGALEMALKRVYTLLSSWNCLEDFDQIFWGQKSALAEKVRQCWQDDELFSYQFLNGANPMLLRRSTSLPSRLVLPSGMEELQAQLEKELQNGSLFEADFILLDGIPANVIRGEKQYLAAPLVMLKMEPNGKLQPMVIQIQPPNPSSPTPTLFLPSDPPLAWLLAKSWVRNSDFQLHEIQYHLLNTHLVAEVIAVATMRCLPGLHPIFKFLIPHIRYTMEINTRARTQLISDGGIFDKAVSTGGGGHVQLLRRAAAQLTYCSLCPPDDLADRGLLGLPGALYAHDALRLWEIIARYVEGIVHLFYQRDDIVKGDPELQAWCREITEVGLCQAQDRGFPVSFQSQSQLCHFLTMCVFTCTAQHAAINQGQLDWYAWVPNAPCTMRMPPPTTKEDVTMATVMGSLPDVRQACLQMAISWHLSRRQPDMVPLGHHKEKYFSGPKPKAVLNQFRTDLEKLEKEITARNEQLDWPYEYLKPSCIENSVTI
#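 Purified human 12hLO (150 nM final) was preincubated with compounds for 15 min at room temperature in 25 mM Hepes pH 7.0, 0.01% Triton X-100, then reacted with 40 uM arachidonic acid for 30 min. Hydroperoxide was detected with ferrous iron/xylenol orange.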
# IMPase Li cell = IMPase inhibition in cells with lithium potentiation | CHO-M1 cells, IP1 TR-FRET (IP-One), carbachol + lithium | Potency, µM (titrated, usually from 59.4 µM), for inactives: top-dose activity, negative = IMPase inhibition, actives largely listed as inhibitors | AID 1457 | 210,000 compounds, 0.35% hits;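 further: IP1 builds up when IMPase is blocked and the TR-FRET signal falls; potency means the concentration at half of the fitted maximal effect; plate controls were basal vehicle for no effect and high inhibitor control for full effect; nearly all actives have a fitted effect of over 50% in size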
#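 CHO cells stably expressing M1 receptor (2000/well) were cultured 16–30 h, then exposed to compounds with a small lithium addition for 30 min at 37C. IP1 was measured by TR-FRET competition; AC50 from Hill fits.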
# ALOX15B inhib = 15-hLO-2 (ALOX15B) enzyme inhibition | O15296 | purified 15hLO-2, xylenol orange hydroperoxide absorbance | Potency, µM (titrated, usually from 57.1 µM), for the others: top-dose activity change, negative = inhibition, actives largely listed as inhibitors | 110,000 compounds, 0.56% hits | AID 881; further: potency means the concentration at half of the fitted maximal effect; nearly all actives have a fitted effect of over 60% in size
#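 Read-out: hydroperoxide product oxidises ferrous iron, measured as xylenol orange complex via the 573-to-405 nm absorbance ratio after 30 min. Reaction: 50 nM enzyme, 15 min compound preincubation, 45 uM arachidonic acid, 90 min RT, Hepes pH 7.5 with Triton X-100.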
# PNC inhibitor = blocks assembly of the perinucleolar compartment; 140,000 compounds, 3.1% hits; PC3M PTB-GFP, PNC prevalence imaging, 16 h; stronger effect = lower value; activity change (PNC), negative = inhibition, % at 10 µM; AID 2417;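 active means readout at or below -70, meaning at least 70% loss of cells showing the perinucleolar compartment, a nuclear body marking cancer cells; inconclusive means readout between -30 and a set limit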;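 further: plate controls were DMSO wells for no effect and camptothecin positive control wells for full effect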
#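 Read-out is percentage of cells bearing a perinucleolar compartment, from automated 20x imaging of fixed, Hoechst-stained PC3M PTB-GFP cells. Cells were seeded 4 h, then exposed 16 h to compound (23 nl of library stock) in duplicate plates.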
# IMPase cell inh = cell-permeable inhibitors of inositol monophosphatase (IMPase); 120,000 tested, under 10 active; inhibition (IP1 accumulation), % at 46.1 µM; CHO-M1 cells, IP1 accumulation, HTRF TR-FRET ratio; AID 901; P97697; active means well fitted curve in the direction sought with a large enough effect in the signal ratio, not every such curve was filed as active; inconclusive means small, poorly fitted or top-dose-only effect, or a change in a side signal; inactive means no such curve, though single readings can be large or run the other way; the % refers to the signal ratio;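 further: cells stimulated with carbachol in lithium chloride buffer; plate controls were DMSO basal wells for no effect and reference inhibitor wells for full effect; higher means more IMPase inhibition seen as more IP1 and lower FRET ratio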
#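 Seeded CHO-M1 cells were dosed with compound at up to 46 uM, stimulated with carbachol for 30 min, then lysed in IP-One detection reagents. Higher IP1 lowers the TR-FRET signal.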
# HPGD block = inhibitors of human 15-hydroxyprostaglandin dehydrogenase (HPGD). P15428. purified HPGD, NADH fluorescence kinetic, PGE2 substrate. Potency, µM, without a hit: at the highest dose activity change, negative = inhibition, most hits filed as inhibitors. 150,000 compounds, 4.3% hits. AID 894; active means well fitted inhibition curve with a large enough effect, not every such curve was filed as active; inconclusive means small, poorly fitted or top-dose-only effect, or another doubt; inactive means no such curve, though single readings can be large or run the other way; further: potency means the concentration at half of the fitted maximal effect
#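 NADH formation kinetics: reaction with 30 uM PGE2 and 1 mM NAD+ (final), 20 nM enzyme, Tris-HCl pH 8 with Tween 20, after 15 min compound preincubation at room temperature. Fluorescence change, last versus first of five reads.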
# Starred values were filed as active, the others as inactive; ? = inconclusive; / = not tested or not shown; [ ] = remark or other dose. Unless noted, the call rests on the fitted dose curve; in most records, active means well fitted curve in the direction sought with a large enough effect; inconclusive means small, poorly fitted or top-dose-only effect, or another doubt; inactive means no such curve, though single readings can be large; an effect the other way counts as inactive or inconclusive. Unless noted, on the % scale 0 is the no-effect control and ±100 the full control effect.
SMILES,12-hLO inh,IMPase Li cell,ALOX15B inhib,PNC inhibitor,IMPase cell inh,HPGD block
O=C(NCCN1CCCC1)c1ccc(-n2c(=O)c(=O)[nH]c3ccccc32)cc1,-2.6%,/,/,/,/,-3.5%
Nc1cc(Cl)c([N+](=O)[O-])cc1O,0.8%,-4.4%,-13.2%,/,/,-8.0%
N#CC1=C(N)SC(N)=C(C#N)C1c1ccc(C(F)(F)F)cc1,-6.8%,?,12.6µM*,-127.1*,-13.3,-27.9%
O=C1C=CC(=O)C2=C1C1c3ccccc3C2c2ccccc21,?,14.5%,2µM*,/,/,1.12µM*
O=C(CSc1ccc2ccccc2c1)NCc1cccs1,-3.9%,14.5%,/,-21.7,2.5,7.94µM*
COc1ccc(O[C@H]2C=C[C@@H](c3ccccc3)O[C@@H]2COC(=O)CC/C(C)=N/O[C@@H](C)CN2CCCCc3nc(C)c(C)cc32)cc1,-0.7%,33.0%,/,-82.8*,/,-17.1%
O=S(=O)(c1ccccc1)N1CN2CN(C1)CN(S(=O)(=O)c1ccccc1)C2,5.1%[11.4 µM],8.3%,-7.2%[11.4 µM],/,/,-5.3%
CCOC(=O)c1ccc(NC(=O)CSc2nc(-c3ccc(F)cc3)cc(C(F)(F)F)c2C#N)cc1,/,/,/,/,3.7,/
CS(=O)(=O)N1CCc2cc(C(=O)N3CCOCC3)ccc21,0.6%,4.6%,9.7%,17.0,-1.3,-17.9%
CCN(CC)C(=O)c1sc(N)c(C(=O)OC(C)C)c1C,-2.1%,7.7%,/,21.0,-0.4,20µM*
OC[C@@H]1O[C@@H](n2cnc3c(Nc4ccccc4)ncnc32)[C@@H](O)[C@H]1O,-4.0%,/,-7.8%,/,-0.6,/
C=CCN1C(=O)CSc2ccc(C(=O)NCCC3=CCCCC3)cc21,4.4%,33.9%[38.3 µM],2.0%,-6.7,-3.0,-14.0%
O=C(C1=C(O)C(=O)N(Cc2ccco2)C1c1cccnc1)c1cc2ccccc2o1 (stereo not given),-9.3%,8.91µM*,-7.1%,37.2,?,-8.5%
Cc1cc(C)c(C(N)=O)c(Nc2cccc(Cl)c2)n1,-7.9%,-3.7%,/,-100.0*,-7.5,-19.8%
Cc1ccccc1CSc1nc2c(c(=O)[nH]1)CCCC2,3.0%,27.3%[38.3 µM],2.2%,13.1,0.3,3.98µM*
CCC(N)(C(=O)O)c1ccc(C(=O)O)cc1 (stereo not given),/,-4.1%,/,/,/,/
COCCNC(=O)c1ccc(C2SCC(=O)N2Cc2ccco2)cc1 (stereo not given),/,4.8%,/,/,/,/
Nc1nc(SCC(=O)N2CCCC2)[nH]c(=O)c1-c1ccccc1,4.7%,12.9%[38.3 µM],-5.8%,-8.6,12.4,-7.9%
COc1ccc(CC(=O)N2CCOCC2)cc1,-4.2%,-2.1%,/,-28.4,-1.6,-13.6%
O=C(O)c1ccccc1Sc1ncnc2sc3c(c12)CCC3,/,8.91µM*,/,/,/,/
Cc1noc(C)c1COC(=O)CCCOc1ccc(Cl)cc1Cl,-17.0%,11.7%[38.3 µM],8.8%,-26.4,-14.8,17.8µM*
Cc1csc2nc(CSc3nncn3-c3ccccc3)c(Br)n12,0.7%,33.7%[38.3 µM],9.8%,-12.9,13.5,3.9%
O=C(O)CCc1ccc(-c2ccc(Br)cc2)o1,-19.8%,8.91µM*,-13.2%,?,?,?
C=CCOC(=O)c1cc(-c2ccc(/C=C3\C(=O)NC(=O)C(C#N)=C3C)o2)ccc1Cl,-15.9%,-2.6%[38.3 µM],12.6µM*,?,-0.6,15.8µM*
Nc1ccc(O)c2c1C(=O)c1ccccc1C2=O,-10.1%,-6.0%,/,9.3,/,12.6µM*
SMILES,12-hLO inh,IMPase Li cell,ALOX15B inhib,PNC inhibitor,IMPase cell inh,HPGD block
Cc1ccc(-c2nn3c(C)nnc3s2)cc1NC(=O)c1ccc(OC(C)C)cc1,-16.0%,18.9%[38.3 µM],3.1%,?,7.8,1.12µM*
COc1ccccc1C(=O)COC(=O)c1ccc(N(C)C)cc1,/,11.9%,/,/,/,/
COc1ccccc1OCCC(=O)OCC(=O)NC(C)c1ccccc1 (stereo not given),-1.5%,-1.5%,/,-83.5*,-6.4,-9.9%
CC(C)CNc1nc2ncnc(N)c2[nH]1,0.0%[11.4 µM],-12.4%,3.3%[11.4 µM],/,/,-4.8%
COc1cc2c(cc1O)CCC1C2CC[C@]2(C)[C@@H](O)CC[C@@H]12 (stereo not given in full),/,3.5%,/,/,/,-10.5%
CC1/C=C/C=C/C=C/C=C/C=C/C=C/C=C/C(OC2OC(C)C(O)C(N)C2O)CC2O[C@@](O)(CC(O)CC(O)C(O)CCC(O)CC(O)CC(=O)OC(C)[C@H](C)C1O)CC(O)C2C(=O)O (stereo not given in full),-6.0%,14.6%,-23.4%,/,/,?
O=C(c1ccc(-c2ccccc2)cc1)c1ccccc1C(=O)N1CCOCC1,2.7%,21.5%[38.3 µM],4.0%,18.8,4.7,-7.6%
CCCOc1cccc(C(=O)Nc2ccc(-c3cc4ccccc4oc3=O)c(C)c2)c1,/,/,/,/,-4.9,/
CCCNC(=O)c1csc2c1CCCCC2,-4.8%,12.1%[38.3 µM],-5.5%,-18.2,0.9,?
CCC(C)c1ccc(Nc2ncccc2C#N)cc1 (stereo not given),-6.8%,-0.9%[38.3 µM],-5.9%,51.4,3.8,17.8µM*
Cn1nc(-c2ccc(C(=O)Nc3cccc(Cl)c3)cc2)c2ccccc2c1=O,6.2%,-1.9%[38.3 µM],-22.4%,25.2,9.3,-8.3%
CC(C)CCNC(=O)C(c1ccncc1)N(Cc1cccs1)C(=O)Cn1nnc(-c2ccc(F)cc2)n1 (stereo not given),-4.6%,4.9%,/,-100.0*,-4.3,-24.1%
COc1ccccc1OCCC(=O)OCC(=O)Nc1ccc(Br)cc1,-0.2%,-11.4%,/,16.2,2.7,-5.1%
COc1ccc(C[N+](C)(C)N)cc1OC,-4.8%[11.4 µM],1.2%,-3.4%[11.4 µM],/,/,-3.4%
O=C(/C=C/c1ccc(Cl)cc1Cl)NCCSCc1ccccc1,-4.4%,7.1%,/,?,/,14.1µM*
O=C(N/N=C/c1c(Nc2cccc(C(F)(F)F)c2)nc2ccccn2c1=O)c1ccccc1[N+](=O)[O-],5.5%,-3.3%,/,-112.6*,8.9,-15.0%
CCOC(=O)N1CCC(N2Cc3cccc(C(=O)NCc4ccccc4OC)c3C2=O)CC1,-4.8%,13.5%,/,-100.0*,-2.2,-11.3%
CCOC(=O)CSC(=S)NC(=O)c1ccc(OC)cc1,-0.7%,-10.3%,/,4.7,/,10µM*
Cc1sc2ncnc(Sc3ccccc3C(=O)O)c2c1C,/,4.47µM*,/,/,/,/
Cn1c(=O)c(C(=O)Nc2ncccc2O)c(O)c2ccccc21,-14.0%,0.8%[38.3 µM],0.0%,-13.2,7.4,22.4µM*
COc1ccc(NC(=S)NNC(=O)COc2ccc(Cl)cc2Cl)cc1,-4.6%,-0.1%,/,-7.1,7.3,4.47µM*
